# Screens from PubChem BioAssay.
# PTEN del growth – growth suppression of PTEN-null HCT116, primary screen, cell-based, CellTiter-Glo; HCT116 PTEN-null viability, 60 h; hits give low values; viability, % at 10 µM; 140,000 compounds, 1.2% hits;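 active means viability at or below a set limit, 4 SD under the median of all tested compounds, cut at about 3.7% in these data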;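 further: PTEN knockout HCT116 line with beta catenin targeted HCT116 as companion control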
# ROMK primary – ROMK potassium channel modulators, primary screen, cell-based, thallium flux, MLSMR library. ATP-sensitive inward rectifier potassium channel 1 (Homo sapiens), P48048. Tet-inducible ROMK, thallium flux fluorescence; actives lie on both sides. B-score at 10 µM. 130,000 compounds, 2% hits. AID 1918, 2009;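 active means signal ratio slope over the read window, or its plate-corrected B-score, at least 3 SD from the plate mean, either direction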;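 further: B-score of the F/F0 ratio slope over 7 to 12 s after thallium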
# Target sequence (P48048 whole entry, looked up): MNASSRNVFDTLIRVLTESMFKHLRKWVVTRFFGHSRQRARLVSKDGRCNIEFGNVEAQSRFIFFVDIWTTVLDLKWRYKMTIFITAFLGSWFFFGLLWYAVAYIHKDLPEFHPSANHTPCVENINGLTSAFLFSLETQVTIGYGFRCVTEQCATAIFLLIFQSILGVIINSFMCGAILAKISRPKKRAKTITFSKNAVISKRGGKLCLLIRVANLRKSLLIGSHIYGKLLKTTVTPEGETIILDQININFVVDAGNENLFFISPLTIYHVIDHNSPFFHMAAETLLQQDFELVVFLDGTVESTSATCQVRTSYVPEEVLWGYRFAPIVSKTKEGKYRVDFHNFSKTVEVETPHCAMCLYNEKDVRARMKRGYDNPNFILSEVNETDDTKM
# HCT116 bCat-KO – primary screen for growth suppressors in beta-catenin knockout HCT116 cells (colon tumor, human); viability, % at 10 µM; HCT116 beta-catenin knockout viability, CellTiter-Glo, 60 h; hits give low values; AID 818, 2007; 140,000 compounds, 1.5% hits;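 active means viability at or under a set limit, the compound median less 4 SD, cut at about 6% in these data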;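 further: 0% = Hyamine 1622 control at 20 µM and 100% = untreated cell control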
# p97 inhibitor – inhibitors of human p97 ATPase, primary screen, biochemical; inhibition, % at 8 µM; 220,000 compounds, 0.42% hits; recombinant p97 ATPase, Kinase-Glo ATP luminescence, 3 h; Transitional endoplasmic reticulum ATPase (Homo sapiens), P55072; in the data active means inhibition above about 15%;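 further: 0% = DMSO vehicle and 100% = wells lacking enzyme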
# L major viab – Leishmania major promastigote growth inhibition, primary screen | AID 1063, 2008 | inhibition, % at 10 µM | Leishmania major promastigotes, resazurin fluorescence viability | 200,000 compounds, 9% hits; in the data active means inhibition above about 50%;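 further: promastigotes grown with compound for 44 hours at 28 °C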
# INS promoter inh – inhibitors of insulin promoter-driven GFP, primary screen, imaging, TRM-6 cells (human fetal islet line), eGFP reporter, cell count | inhibition, % at 2 µM | reporter expression induced with tamoxifen | 130,000 compounds, 0.9% hits;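 active means inhibition above the mean plus 3 SD, with well images judged a real hit on visual review, cut at about 60% in these data, passing the limit was not always enough; inconclusive means inhibition over the cutoff but images rejected on review; inactive means inhibition not above the cutoff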
# Lmaj promast 1uM – Leishmania major promastigote growth inhibition, confirmation, 1 µM repeat of primary hits | shares compounds with L major viab | L. major promastigote growth, resazurin fluorescence, 48 h | inhibition, % at 1 µM | 1,100 compounds, 13% hits | AID 1258, 2008;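 active means inhibition above about 50% in both repeat tests, limit read from the data; inconclusive means one repeat under the set limit, the other over it; inactive means both repeats under the set limit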
# * hit, by the source's call; ? = inconclusive; · = no result shown. A selection: hits, their analogues and other compounds. The true share with any hit is near 10%.
SMILES,PTEN del growth,ROMK primary,HCT116 bCat-KO,p97 inhibitor,L major viab,INS promoter inh,Lmaj promast 1uM
c1cc2n(c1)-c1c(ccc3c1OCO3)CNC2c1ccc2c(c1)OCO2 (stereo not given),69,-2.9,64,-3,14,·,·
COC(=O)C1CN(C#N)N(c2ccc(Cl)cc2)C12c1ccccc1-c1ccccc12 (stereo not given),1.0*,·,1.2*,4,100*,-100,101*
C/C=C1/CC(C)C(C)(O)C(=O)OCC2CCN3CCC(OC1=O)C23 (stereo not given),·,0.61,·,-4,-4,·,·
Cn1cc[n+](C)c1P(=S)(c1ccccc1)c1ccccc1,·,0.13,·,2,22,60,·
Cc1cccn2c(=O)c3c(nc12)N1CCCCCC1C1(C3)C(=O)N(C)C(=O)N(C)C1=O (stereo not given),·,·,·,-6,·,·,·
CC(=O)c1ccc2c(c1)C1C(Cl)C(Sc3ccccc3[N+](=O)[O-])CC1C(c1ccccc1[N+](=O)[O-])N2 (stereo not given),70,·,78,-1,54*,31,16
COc1ccc(/C=C2\C(=O)NC(=S)N(C)C2=O)cc1C,·,0.67,·,5,-1,·,·
Cc1cc(C)nc(N2Cc3ccccc3C2=N)n1,·,0.44,·,5,50*,·,-5
COc1ccc(C2c3c(nc(C)[nH]c3=O)Oc3c2c(=O)oc2ccccc32)cc1 (stereo not given),·,0.69,·,5,·,·,·
CCOP(=S)(NN(Cc1ccccc1)C(=O)c1ccccc1)OCC,84,-0.63,93,-4,89*,-17,-22
COc1ccc2c(c1OC)C(=O)OC2c1c(O)n(Cc2ccc(F)cc2)c(=O)[nH]c1=O (stereo not given),96,·,92,4,-8,-65,·
C=CCn1c(O)c(C(CC)=NCC2CCCO2)c(=O)[nH]c1=O (stereo not given),·,0.44,·,5,·,·,·
COc1ccc(C(=O)C2CCCN(Cc3ccc(C)s3)C2)c(OC)c1 (stereo not given),·,-1.4,·,4,80*,·,10
COc1ccc(CCn2c(O)c(C=Nc3ccc(F)cc3)c(=O)[nH]c2=O)cc1OC,·,·,·,-2,·,·,·
O=C(C1CC(c2ccc(Cl)c(Cl)c2)=NO1)N1CCC2(CC1)OCCO2 (stereo not given),71,·,88,-9,-7,16,·
O=c1[nH]c2ccccc2n1C1CCN(CCCC(c2ccc(F)cc2)c2ccc(F)cc2)CC1,1.1*,·,1.4*,-1,83*,-14,9
O=C(c1cc(=O)[nH]c2ccc(Br)cc12)N1CCC2(CC1)OCCO2,99,·,108,-4,-2,·,·
CSc1ccc(CNC2CN3CCC2CC3)cc1 (stereo not given),89,·,84,8,100*,·,66*
Cc1cccc(OP(=O)(Nc2cccnc2)Oc2cccc(C)c2)c1,85,·,90,-1,92*,-27,?
Clc1ccc(-c2nc3ccc(Cl)cn3c2CN2CCOCC2)cc1,72,·,73,-2,53*,0,·
Cc1c(P(=S)(c2ccccc2)c2ccccc2)[n+]2ccccc2n1C,·,-0.92,·,1,73*,·,-9
C[n+]1c(-c2ccccc2)cc(CCCCc2cc(-c3ccccc3)[n+](C)c(-c3ccccc3)c2)cc1-c1ccccc1,·,-2.3,·,9,100*,·,95*
O=C1NC(=S)N(C2CC2)C(=O)/C1=C/c1ccc2c(c1)CCN2CCCCl,70,-2.7,69,2,74*,12,·
O=C1CC(N2CCC(n3c(=O)[nH]c4ccccc43)CC2)C(=O)N1c1ccc(F)cc1 (stereo not given),92,0.88,92,4,-8,44,·
Cc1sc2c(c1C)C(c1ccc(C(C)(C)C)cc1)=NCC(=O)N2CC(=O)Nc1nccs1,27,·,60,0,49,-48,·
SMILES,PTEN del growth,ROMK primary,HCT116 bCat-KO,p97 inhibitor,L major viab,INS promoter inh,Lmaj promast 1uM
Cc1nonc1-c1nc(-c2nonc2N)n[nH]1,99,·,101,0,-2,10,·
CC(C)OC1CCCC(O)C1CC(=O)O (stereo not given),·,·,·,7,·,·,·
CC1CCCN(CC(=O)N2CCCc3ccccc32)C1 (stereo not given),85,·,93,-4,-3,8,·
COc1ccc(-c2cc(-c3ccccc3)[n+](C)c(-c3ccccc3)c2)cc1,·,-0.82,·,1,100*,-40,11
O=C1C2CCN(CC2)C1Cc1ccc(OCCOc2ccccc2)cc1 (stereo not given),79,-1.3,77,-1,100*,8,97*
CCCCn1c(O)c(C(C)=NCCc2c[nH]c3ccccc23)c(=O)[nH]c1=O,·,·,·,4,·,·,·
CCOC(=O)C1=C(N)OC2=C(C(=O)CCC2)C12C(=O)N(C)c1ccccc12 (stereo not given),·,0.022,·,4,·,·,·
Cc1ccc(C2=NC(C)(C)N3C2C3c2ccc([N+](=O)[O-])cc2)cc1 (stereo not given),92,·,101,3,57*,-8,-18
O=C1C=C2C=C[C@H]3C[C@]2(O1)[C@@H]1CCCCN13,10,-0.87,13,6,51*,-52,-2
CN1C(=O)/C(=C\c2ccc(N3CCCCCC3)cc2)C(=O)NC1=S,·,·,·,3,·,·,·
CN1/C(=C\C=C\C2=[N+](C)c3ccc4ccccc4c3C2(C)C)C(C)(C)c2ccccc21,0.1*,·,0.4*,-29,98*,-151,101*
CC(C)N1C(=O)CC2(CC[N+](C)(CCOC(=O)C(O)(c3ccccc3)c3ccccc3)CC2)C1=O (stereo not given),99,-0.84,89,-8,93*,-37,-3
CCN(CC)c1ccc(CN2CC=C(c3ccc(F)cc3)CC2)cc1,71,·,74,-3,96*,50,·
CN1C(=O)/C(=C\c2ccc(N3CCCCC3)o2)C(=O)NC1=S,72,·,76,-2,7,-46,·
CN1C[C@H](CNC(=O)OCc2ccccc2)C[C@@H]2c3cccc4c3c(cn4C)C[C@H]21,41,·,32,-1,69*,-50,1
O=C(N=Nc1c(O)[nH]c(=O)[nH]c1=O)C1COc2cc3ccccc3cc2O1 (stereo not given),·,0.98,·,7,-7,67,·
Cc1cccc(C)c1OP(N)(=O)OCC(F)(F)F (stereo not given),95,-0.081,95,-1,68*,22,-3
CC(C)(C)c1ccc(C(=O)C2CCCN(C3CCC3)C2)cc1 (stereo not given),·,-0.022,·,-4,93*,·,80*
